# Reference: PubChem BioAssay AID1671202 (University of Kansas High Throughput Screening Laboratory, 2021)
# The campaign covered roughly 190,000 compounds. About 6,900 (3.6%) were called active. Rule as the data show it: active = inhibition above about 50%; inactive = the rest. Shown is part of a subset that was picked to be rich in actives.
# Molecular target: Huntingtin (Homo sapiens) (UniProt P42858)
# Experiment: mutant huntingtin-calmodulin interaction inhibitors – biochemical, AlphaScreen, primary screen (AID 1671202);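 also: 0% = both proteins with DMSO and 100% = one protein alone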
# Conditions: AlphaScreen His-mHTT/GST-CaM binding, luminescence; at 15 µM, hits give high values
# Chain of Huntingtin (Homo sapiens) (P42858 whole entry, looked up, stated change not applied): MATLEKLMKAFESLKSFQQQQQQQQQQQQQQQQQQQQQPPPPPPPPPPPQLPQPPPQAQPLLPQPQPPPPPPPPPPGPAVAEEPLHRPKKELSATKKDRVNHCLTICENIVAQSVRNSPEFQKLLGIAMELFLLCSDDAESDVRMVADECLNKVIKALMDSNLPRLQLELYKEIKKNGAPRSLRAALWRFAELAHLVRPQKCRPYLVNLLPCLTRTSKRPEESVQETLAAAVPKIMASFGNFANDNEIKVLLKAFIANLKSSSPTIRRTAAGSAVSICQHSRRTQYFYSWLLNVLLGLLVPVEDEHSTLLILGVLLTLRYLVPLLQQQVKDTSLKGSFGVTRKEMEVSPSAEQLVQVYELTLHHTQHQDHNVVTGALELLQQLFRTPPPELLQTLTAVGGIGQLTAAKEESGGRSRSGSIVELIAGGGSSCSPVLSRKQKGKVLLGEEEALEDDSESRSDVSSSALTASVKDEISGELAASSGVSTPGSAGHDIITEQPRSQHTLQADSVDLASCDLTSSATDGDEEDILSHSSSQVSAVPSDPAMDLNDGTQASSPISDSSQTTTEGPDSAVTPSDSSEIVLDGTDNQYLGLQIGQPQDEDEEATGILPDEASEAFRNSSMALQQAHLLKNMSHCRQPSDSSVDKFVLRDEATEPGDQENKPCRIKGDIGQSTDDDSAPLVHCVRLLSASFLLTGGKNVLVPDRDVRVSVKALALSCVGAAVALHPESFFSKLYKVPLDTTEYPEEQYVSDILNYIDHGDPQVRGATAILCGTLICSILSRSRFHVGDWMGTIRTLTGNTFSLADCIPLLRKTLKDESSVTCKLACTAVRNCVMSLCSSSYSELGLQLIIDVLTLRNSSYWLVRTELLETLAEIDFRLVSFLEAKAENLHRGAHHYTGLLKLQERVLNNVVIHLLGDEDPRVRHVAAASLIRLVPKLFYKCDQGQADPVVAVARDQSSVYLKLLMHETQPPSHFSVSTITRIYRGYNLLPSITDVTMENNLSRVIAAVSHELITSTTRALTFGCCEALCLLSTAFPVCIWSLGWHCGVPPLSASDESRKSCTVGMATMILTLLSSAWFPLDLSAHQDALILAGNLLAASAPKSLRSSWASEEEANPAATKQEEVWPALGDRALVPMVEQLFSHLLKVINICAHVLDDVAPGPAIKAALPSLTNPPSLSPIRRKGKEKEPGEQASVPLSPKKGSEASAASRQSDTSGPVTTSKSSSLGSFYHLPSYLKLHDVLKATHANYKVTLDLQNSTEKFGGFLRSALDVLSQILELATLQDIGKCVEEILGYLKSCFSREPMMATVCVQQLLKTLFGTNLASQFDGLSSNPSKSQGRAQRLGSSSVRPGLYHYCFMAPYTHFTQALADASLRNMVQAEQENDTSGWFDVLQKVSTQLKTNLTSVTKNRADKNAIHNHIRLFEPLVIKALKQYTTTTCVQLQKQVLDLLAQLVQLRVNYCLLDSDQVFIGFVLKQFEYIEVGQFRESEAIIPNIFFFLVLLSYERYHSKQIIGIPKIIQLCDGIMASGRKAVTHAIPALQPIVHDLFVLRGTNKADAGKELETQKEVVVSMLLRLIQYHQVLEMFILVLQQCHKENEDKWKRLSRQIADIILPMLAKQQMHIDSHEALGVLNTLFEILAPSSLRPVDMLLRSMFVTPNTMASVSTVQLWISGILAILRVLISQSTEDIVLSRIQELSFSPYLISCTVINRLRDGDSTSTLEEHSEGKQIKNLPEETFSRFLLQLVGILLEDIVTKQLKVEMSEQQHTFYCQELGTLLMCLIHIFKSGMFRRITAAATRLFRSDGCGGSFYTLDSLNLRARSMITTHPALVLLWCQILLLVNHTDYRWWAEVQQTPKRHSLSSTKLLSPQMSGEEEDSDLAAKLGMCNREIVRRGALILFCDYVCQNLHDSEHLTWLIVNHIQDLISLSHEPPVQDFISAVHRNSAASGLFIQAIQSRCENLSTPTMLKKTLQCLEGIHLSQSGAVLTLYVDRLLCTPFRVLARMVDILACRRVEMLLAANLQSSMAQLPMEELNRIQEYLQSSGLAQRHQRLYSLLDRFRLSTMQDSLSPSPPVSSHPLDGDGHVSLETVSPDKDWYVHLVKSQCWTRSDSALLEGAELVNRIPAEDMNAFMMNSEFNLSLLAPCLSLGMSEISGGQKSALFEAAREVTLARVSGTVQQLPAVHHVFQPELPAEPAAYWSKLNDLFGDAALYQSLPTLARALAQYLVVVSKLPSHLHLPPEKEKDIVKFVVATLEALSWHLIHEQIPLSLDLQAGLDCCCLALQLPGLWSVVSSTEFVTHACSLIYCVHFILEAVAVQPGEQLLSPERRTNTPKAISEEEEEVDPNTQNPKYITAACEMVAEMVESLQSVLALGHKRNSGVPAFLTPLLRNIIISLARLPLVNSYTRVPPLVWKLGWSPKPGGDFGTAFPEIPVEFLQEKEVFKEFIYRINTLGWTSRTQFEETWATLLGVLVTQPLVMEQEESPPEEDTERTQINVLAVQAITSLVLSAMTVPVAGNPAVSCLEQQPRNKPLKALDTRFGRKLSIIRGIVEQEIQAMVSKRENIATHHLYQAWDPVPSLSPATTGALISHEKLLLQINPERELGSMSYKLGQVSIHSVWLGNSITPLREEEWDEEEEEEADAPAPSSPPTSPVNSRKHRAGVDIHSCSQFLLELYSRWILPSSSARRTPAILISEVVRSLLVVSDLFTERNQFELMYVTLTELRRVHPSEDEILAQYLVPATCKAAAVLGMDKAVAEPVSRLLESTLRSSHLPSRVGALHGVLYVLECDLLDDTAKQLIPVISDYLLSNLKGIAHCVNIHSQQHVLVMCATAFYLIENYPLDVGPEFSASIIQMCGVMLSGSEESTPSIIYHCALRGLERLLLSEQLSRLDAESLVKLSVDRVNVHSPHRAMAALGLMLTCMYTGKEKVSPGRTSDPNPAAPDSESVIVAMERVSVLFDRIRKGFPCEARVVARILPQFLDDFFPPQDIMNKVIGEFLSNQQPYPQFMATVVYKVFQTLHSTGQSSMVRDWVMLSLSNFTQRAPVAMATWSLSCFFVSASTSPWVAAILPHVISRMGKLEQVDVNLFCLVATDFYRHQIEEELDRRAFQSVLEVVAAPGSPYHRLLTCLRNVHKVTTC
row,Compound,inhibition
1,CCc1ccc(S(=O)(=O)N=C2C=C(Nc3ccc(OC)cc3)C(=O)c3ccccc32)cc1,91% (active)
2,CCN1CCN(CC(O)COc2ccc(C34CC5CC(CC(C5)C3)C4)cc2)CC1 (configuration not stated),50.3% (active)
3,Brc1ccc2c(c1)CCCN2,10% (inactive)
4,CC1CCN(CCNC(=O)CN2C(=O)C3CCCN3C(=O)c3ccc(F)cc32)CC1 (configuration not stated),1.11% (inactive)
5,CCOC(=O)C1CCCN(C(=O)c2nn(-c3ccc(F)cc3)c(=O)cc2OC)C1 (configuration not stated),-5.9% (inactive)
6,CCN(CC)CCCNC(=O)c1c(O)c2cc(F)cc3c2n(c1=O)C(C)CC3 (configuration not stated),98% (active)
7,COc1ccc(C(=O)N2CCN(c3ccc(Cl)cc3[N+](=O)[O-])CC2)cc1Br,14.9% (inactive)
8,Cc1ccc(Cl)cc1NC(=O)N1CC=C(c2cn(C)c3ncccc23)CC1,19.5% (inactive)
9,CCCNc1cc(N2CCCC(CCC(=O)Nc3ccc4c(c3)OCCO4)C2)ncn1 (configuration not stated),62.5% (active)
10,Cc1nc2c(C(=O)NC3CCCC3)cnn2c(C)c1Cc1cccc(Cl)c1,79% (active)
11,CSc1nc(SC)c2c3c(sc2n1)CSC(C)(C)C3,2% (inactive)
12,CCOc1ccc(-c2nnc(Nc3ccc(C(N)=O)cc3)c3ccccc23)cc1,6% (inactive)
13,O=C(Nc1c(F)cccc1F)N1CCc2[nH]cnc2C1c1ccncc1 (configuration not stated),-5.1% (inactive)
14,COc1ccc(NC(=O)CN2C(=O)C(c3ccccc3)=NC23CCCCCC3)cc1OC,-0.13% (inactive)
15,CCOc1cccc2c1OC(c1ccc(OC)c(OC)c1)N1N=C(c3ccco3)CC21 (configuration not stated),45% (inactive)
16,COCCNC(=O)C1Cc2ccccc2N2CCN(c3ccccc3)CC12 (configuration not stated),11.4% (inactive)
17,Cc1cc(OC(=O)C=Cc2ccccc2)c([N+](=O)[O-])c(=O)[nH]1,7.1% (inactive)
18,CCNC(=O)c1c(O)c2cccc3c2n(c1=O)CC3,0% (inactive)
19,Cc1ccc(C)c(NC(=O)c2cc3n(n2)CCCN(Cc2ccccc2)C3=O)c1,-4.93% (inactive)
20,COCCNC(=O)NCCn1ccnc1C,-11.5% (inactive)
21,CCCn1c(C2CCN(C(=O)CCC3CCCC3)C2)nc2cccnc21 (configuration not stated),19.8% (inactive)
22,CCC(CC)C(=O)Nc1ccc(Br)cc1F,-9.3% (inactive)
23,O=C(CSc1nccn1-c1ccccc1)Nc1ccccc1C(F)(F)F,18% (inactive)

row,Compound,inhibition
1,Cc1ccc(C)c(N2CCN(C(=O)c3cc4ccncc4n3C)CC2)c1,48.1% (inactive)
2,CC(=O)Nc1cccc(N=Cc2ccc(Cl)cc2Cl)c1,-2% (inactive)
3,CC(CC(=O)N1CCN(c2nc3ccccc3n(C)c2=O)CC1)c1ccccc1 (configuration not stated),3.2% (inactive)
4,COc1ccc(OC)c(C2C3=C(CC(C)(C)CC3=O)Nc3ccccc3N2C(C)=O)c1 (configuration not stated),8.9% (inactive)
5,Cc1ccccc1CNC(=O)C1(C)CCCN(C(=O)c2cccc(Cl)c2)C1 (configuration not stated),19.4% (inactive)
6,COc1cccc(N=Cc2cc(Br)ccc2O)c1,13% (inactive)
7,CC(=O)c1cccc(NC(=O)C2CCN(S(=O)(=O)c3ccc(Br)cc3)CC2)c1,-1.7% (inactive)
8,N#C/C(=C\c1ccc(F)cc1)c1nc(-c2ccc([N+](=O)[O-])cc2)cs1,1.8% (inactive)
9,CN(C)c1ccc(CNCC23CC4CC(C2)CC(c2ccccc2)(C4)C3)cc1,100% (active)
10,COc1ccc(C(=O)CSc2nc(N)cc(=O)[nH]2)cc1[N+](=O)[O-],3.7% (inactive)
11,Fc1ccc(C2CC(c3ccc(Br)cc3)Nc3ncnn32)cc1 (configuration not stated),7% (inactive)
12,CN1CCN(Cc2c(O)ccc3c2OC(=Cc2cc4cc(Br)ccc4o2)C3=O)CC1,61.5% (active)
13,O=C(Cc1ccc(F)cc1)NC1CCCC1,-1.1% (inactive)
14,N#Cc1ccc(CSc2ncccn2)cc1,-1.95% (inactive)
15,CCc1cccc(NC(=O)N2CCc3c(nc4cc(-c5ccc(OC)cc5)[nH]n4c3=O)C2)c1,26.8% (inactive)
16,O=C1/C(=C/c2ccc([N+](=O)[O-])cc2)C=C(c2ccccc2)N1c1cccc([N+](=O)[O-])c1,28% (inactive)
17,C1=C(N2CCOCC2)/C(=C/c2nc3ccccc3[nH]2)CC1,67.1% (active)
18,COc1cc(/C=C(\C#N)c2nc3ccccc3[nH]2)ccc1OCC#N,12% (inactive)
19,CC(C)(C)c1ccc(C(=O)Nc2nc3ccc(S(C)(=O)=O)cc3s2)cc1,-2% (inactive)
20,O=c1c(Cl)c(N2CCCC2)cnn1-c1ccccc1,-0.3% (inactive)
21,COc1cccc(-c2nc(C3CCN(S(=O)(=O)c4cccc(Cl)c4C)CC3)no2)c1,-1.63% (inactive)
22,O=C(Nc1cccs1)N1CCN(c2ccc(-c3ccco3)nn2)CC1,52% (active)
23,Cc1nc(-c2ccccc2)sc1C(=O)NCCOc1ccc(-c2cccs2)nn1,6% (inactive)

row,Compound,inhibition
1,CCCCOc1ccc(/C=C(\C#N)c2nc3ccccc3[nH]2)cc1,-1% (inactive)
2,COc1ccc(/C=C2\C(=O)Nc3ccc(F)cc32)cc1OC,40% (inactive)
3,CC(=O)Nc1c(C)ccc(S(=O)(=O)N2CCCCC2)c1C,2.7% (inactive)
4,O=C1C(c2ccc(F)cc2)N(C2CCCC2)C(=O)CN1C1CCCCCC1 (configuration not stated),-6% (inactive)
5,Cc1ccc(C(=O)Nc2ccc(-n3cnnn3)c(C)c2)cc1,-6.6% (inactive)
6,COc1ccc(-c2csc(Nc3ccc(O)cc3)n2)cc1,61.1% (active)
7,COc1cccc(C(=O)N2CCC(c3nnc(C(F)(F)F)o3)CC2)c1OC,-7.5% (inactive)
8,COCCN1CCC(N2CCCN(C(=O)c3ccc(C)c(F)c3)CC2)C1=O (configuration not stated),7.8% (inactive)
9,CC(=O)Nc1ccc(N2CCCCC2)nc1,2.4% (inactive)
10,Cc1nc2c(c(NCC3CCCO3)n1)CCC2 (configuration not stated),-7.6% (inactive)
11,O=C(NCc1[nH]nc2ccccc12)c1ccc(Br)o1,-1.8% (inactive)
12,Cc1ccc(C(O)=C2C(=O)C(=O)N(c3ncccn3)C2c2cccc(Br)c2)cc1 (configuration not stated),51.6% (active)
13,CC(=O)N1CCN(c2nc3c(s2)CC(C(=O)NCCCN2CCC(C)CC2)CC3)CC1 (configuration not stated),4.75% (inactive)
14,Cc1cccc(NC(=O)c2ccc(F)c(S(=O)(=O)N3CCc4ccccc43)c2)c1,-8% (inactive)
15,CCc1ccc(S(=O)(=O)N=C2C=C(Br)C(=O)c3ccccc32)cc1,38% (inactive)
16,O[C@H]1C[C@H](c2ccc(Cl)cc2)N(Cc2cccs2)C[C@@H]1n1cc(C2CC2)nn1,100% (active)
17,CCOc1ccccc1CN1CCC(C(=O)N2CCN(Cc3ccccc3)CC2)CC1,2.9% (inactive)
18,COc1ccc(C=C2Oc3c(ccc(OC(=O)N4CCOCC4)c3C)C2=O)cc1OC,1.6% (inactive)
19,CCOc1ccccc1C1CC(c2ccc(Cl)cc2)Nc2nc(N)nn21 (configuration not stated),54.2% (active)
20,CN(C)c1ccc(C(=O)NC2CCN(c3ccccc3)C2=O)cc1 (configuration not stated),-3.2% (inactive)
21,NC(N)=Nc1nc(-c2ccccc2)c2cc(Cl)ccc2n1,100% (active)
